Measured values taken from PubChem BioAssay (NCI).
“And” between values parts separate entries of the source, which are not always exact repeats. Equal entries are not always repeated. This is part of a sample that, as a whole, favours compounds with a hit. Of some 79,000 tested, about 15% had one in any assay. A number with no mark means an inactive call. The source made the active and inactive calls. Rule as the data show it: active = growth inhibition above about 70%; inactive = the rest.

experiment: NCI Yeast Anticancer Drug Screen. Data for the mec2-1 strain (AID 157); conditions: S. cerevisiae mec2-1 strain, at 50.0 µM (retest, dose inferred, filed as 5.0), stronger effect = higher value
In short: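 Yeast mec2-1 mutant treated with compound. Readout: growth inhibition vs vehicle controls.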

| SMILES | growth inhibition |
| --- | --- |
| c1ccc(NC2=NCCN2)nc1 | 99% (active) |
| C[CH2][Sn]([CH2]C)([CH2]C)[O]C(=O)CO | 99% (active) |
| CC12CCC(O)CC1CCC1C2CCC2(C)C1CC1CC(=O)OC12 (stereo not drawn) | 98% (active) |
| Nc1ccc(N=Nc2ccccc2)cc1 | 37% |
| C[n+]1c(/C=C/c2ccc(O)c3ncccc23)[se]c2ccccc21 | 90% (active) |
| COC(=O)C1=C(C)N2CCSC2(C)C(C(=O)OC)C1c1cccc(Cl)c1 (stereo not drawn) | 77% (active) |
| O=[N+]([O-])/C=C/c1ccccc1 | 100% (active) |
| CC12CCC(O)CC1CCC1C2CCC2(C)C(C(=O)CC(O)C(F)(F)F)CCC12 (stereo not drawn) | 43% |
| CC(C)NCC(O)c1ccc(O)c(O)c1.[Pt].c1ccc([PH+](c2ccccc2)c2ccccc2)cc1.c1ccc([PH+](c2ccccc2)c2ccccc2)cc1 | 98% (active) |
| CCOC(=O)/C(=C\c1ccc(C(=O)OC)cc1)[Se]c1ccccc1 | 26% |
| CC/C(=C/c1ccc2c(c1)OCO2)[N+](=O)[O-] | 99% (active) |
| CCOC(=O)C1=C(C)NC(=O)NC1c1ccc(N(CCCl)CCCl)cc1Cl (stereo not drawn) | 59% |
| S=C(S)N1CCOCC1 | 84% (active) |
| CCOC(=O)c1ccccc1N | 1% |
| C[n+]1c(/C=C/c2ccc(O)c(O)c2)[se]c2ccccc21 | 80% (active) |
| CS(=O)(=O)[O-].CS(=O)(=O)[O-].NC1CCCCC1N.[Pt+4] (stereo not drawn) | 99% (active) |
| COc1ccc2c(c1O)-c1cccc3c1[C@@H](C2)N(CCCl)CC3 | 99% (active) |
| COC(=O)CC1(C(=O)O)CC2(Cl)C(Cl)=C(Cl)C1(Cl)C2(Cl)Cl (stereo not drawn) | 52% |
| CCCCN(C)CC(C(C)=O)C(c1ccccc1)c1c(O)c2ccccc2oc1=O (stereo not drawn) | 18% |
| O=[n+]1c2ccccc2n([O-])c2ccccc21.[Cl][Ni][Cl] | 100% (active) |

| SMILES | growth inhibition |
| --- | --- |
| COc1ccc(C(Cc2ccc(Cl)c(Cl)c2)NCCO)cc1 (stereo not drawn) | -1% |
| O=C(N/N=C/c1cc(Cl)cc(Cl)c1[O-])c1ccccc1O.O=C(N/N=C/c1cc(Cl)cc(Cl)c1[O-])c1ccccc1O.[Zn+2] | 64% |
| Oc1ccc(Cl)cc1Sc1cc(Cl)ccc1O | 100% (active) and 99% (active) |
| O=S(=O)([O-])[O-].[OH3+].[OH3+].[OH3+].[Ru+2].c1ccccc1 | -2% |
| CCCCCC(Cn1ccnc1)c1ccc(Cl)cc1Cl (stereo not drawn) | 94% (active) |
| CC1=C(CO)C(=O)OC(C(C)C2CCC3C4CC5OC56C(O)C(N5CC5)=CC(=O)C6(C)C4CCC23C)C1 (stereo not drawn) | 49% |
| CCCC[CH2][Sn]([CH2]CCCC)[CH2]CCCC.CCCC[CH2][Sn]([CH2]CCCC)[CH2]CCCC | 100% (active) |
| CCC[CH2][Sn]1([CH2]CCC)[O]C(=O)C(C(C)C)N=Cc2ccccc2[O]1 (stereo not drawn) | 17% |
| Oc1c(Cl)cc(-c2cc(Cl)c(O)c(Cl)c2)cc1Cl | 97% (active) |
| CC(=O)Nc1ccc(/C=N/N=C(/N)N[N+](=O)[O-])cc1 | -2% |
| CC(Br)c1ccccc1 (stereo not drawn) | 10% |
| C[Si]1(C)CCCCC2(C1)C(=O)NC(=O)NC2=O | 20% |
| CCCCCCCCCCCCCCCc1cccc(O)c1O | 3% |
| CC1(C)OC2OC3C(CN(CCCl)Cc4ccccc4)OC(c4ccccc4)OC3C2O1 (stereo not drawn) | -4% |
| FC(F)(F)c1nc2ccc(SSc3ccc4nc(C(F)(F)F)[nH]c4c3)cc2[nH]1 | 20% |
| O=[N+]([O-])c1csc([N+](=O)[O-])c1 | 99% (active) |
| CCc1cc2c(cc1-c1csc(C/C(N)=N/O)n1)C(C)(C)CCC2(C)C | 92% (active) |
| CCCCCCCC[N+](CCCC)(CCCC)CCCC (tested in a mixture with another compound) | 100% (active) |
| CCC[CH2][Sn]([CH2]CCC)([S]C#N)[S]C#N | 97% (active) |

same assay, conditions: S. cerevisiae mec2-1 strain, at 50.0 µM, stronger effect = higher value

| SMILES | growth inhibition |
| --- | --- |
| c1ccc(NC2=NCCN2)nc1 | 34.2% |
| C[CH2][Sn]([CH2]C)([CH2]C)[O]C(=O)CO | 87% (active) |
| CC12CCC(O)CC1CCC1C2CCC2(C)C1CC1CC(=O)OC12 (stereo not drawn) | 85.3% (active) |
| Nc1ccc(N=Nc2ccccc2)cc1 | 17.6% |
| C[n+]1c(/C=C/c2ccc(O)c3ncccc23)[se]c2ccccc21 | 93.5% (active) |
| COC(=O)C1=C(C)N2CCSC2(C)C(C(=O)OC)C1c1cccc(Cl)c1 (stereo not drawn) | 79.5% (active) |
| O=[N+]([O-])/C=C/c1ccccc1 | 99.2% (active) |
| CC12CCC(O)CC1CCC1C2CCC2(C)C(C(=O)CC(O)C(F)(F)F)CCC12 (stereo not drawn) | 65.8% |
| CC(C)NCC(O)c1ccc(O)c(O)c1.[Pt].c1ccc([PH+](c2ccccc2)c2ccccc2)cc1.c1ccc([PH+](c2ccccc2)c2ccccc2)cc1 | 98.8% (active) |
| CCOC(=O)/C(=C\c1ccc(C(=O)OC)cc1)[Se]c1ccccc1 | 40.8% |
| CC/C(=C/c1ccc2c(c1)OCO2)[N+](=O)[O-] | 99.8% (active) |
| CCOC(=O)C1=C(C)NC(=O)NC1c1ccc(N(CCCl)CCCl)cc1Cl (stereo not drawn) | 44.1% |
| S=C(S)N1CCOCC1 | 28.1% |
| CCOC(=O)c1ccccc1N | 1.2% |
| C[n+]1c(/C=C/c2ccc(O)c(O)c2)[se]c2ccccc21 | 70.6% (active) |
| CS(=O)(=O)[O-].CS(=O)(=O)[O-].NC1CCCCC1N.[Pt+4] (stereo not drawn) | 91.2% (active) |
| COc1ccc2c(c1O)-c1cccc3c1[C@@H](C2)N(CCCl)CC3 | 70.8% (active) |
| COC(=O)CC1(C(=O)O)CC2(Cl)C(Cl)=C(Cl)C1(Cl)C2(Cl)Cl (stereo not drawn) | 47.4% |
| CCCCN(C)CC(C(C)=O)C(c1ccccc1)c1c(O)c2ccccc2oc1=O (stereo not drawn) | 78.4% (active) |
| O=[n+]1c2ccccc2n([O-])c2ccccc21.[Cl][Ni][Cl] | 92.7% (active) |

| SMILES | growth inhibition |
| --- | --- |
| COc1ccc(C(Cc2ccc(Cl)c(Cl)c2)NCCO)cc1 (stereo not drawn) | 23.3% |
| O=C(N/N=C/c1cc(Cl)cc(Cl)c1[O-])c1ccccc1O.O=C(N/N=C/c1cc(Cl)cc(Cl)c1[O-])c1ccccc1O.[Zn+2] | 91.8% (active) |
| Oc1ccc(Cl)cc1Sc1cc(Cl)ccc1O | 99.5% (active) and 99.7% (active) |
| O=S(=O)([O-])[O-].[OH3+].[OH3+].[OH3+].[Ru+2].c1ccccc1 | 92.2% (active) |
| CCCCCC(Cn1ccnc1)c1ccc(Cl)cc1Cl (stereo not drawn) | 99% (active) |
| CC1=C(CO)C(=O)OC(C(C)C2CCC3C4CC5OC56C(O)C(N5CC5)=CC(=O)C6(C)C4CCC23C)C1 (stereo not drawn) | 75.5% (active) |
| CCCC[CH2][Sn]([CH2]CCCC)[CH2]CCCC.CCCC[CH2][Sn]([CH2]CCCC)[CH2]CCCC | 99.5% (active) |
| CCC[CH2][Sn]1([CH2]CCC)[O]C(=O)C(C(C)C)N=Cc2ccccc2[O]1 (stereo not drawn) | 93% (active) |
| Oc1c(Cl)cc(-c2cc(Cl)c(O)c(Cl)c2)cc1Cl | 89% (active) |
| CC(=O)Nc1ccc(/C=N/N=C(/N)N[N+](=O)[O-])cc1 | 63.8% |
| CC(Br)c1ccccc1 (stereo not drawn) | 26.6% |
| C[Si]1(C)CCCCC2(C1)C(=O)NC(=O)NC2=O | 2.6% |
| CCCCCCCCCCCCCCCc1cccc(O)c1O | 92.1% (active) |
| CC1(C)OC2OC3C(CN(CCCl)Cc4ccccc4)OC(c4ccccc4)OC3C2O1 (stereo not drawn) | 8.75% |
| FC(F)(F)c1nc2ccc(SSc3ccc4nc(C(F)(F)F)[nH]c4c3)cc2[nH]1 | 93.8% (active) |
| O=[N+]([O-])c1csc([N+](=O)[O-])c1 | 99.7% (active) |
| CCc1cc2c(cc1-c1csc(C/C(N)=N/O)n1)C(C)(C)CCC2(C)C | 90.7% (active) |
| CCCCCCCC[N+](CCCC)(CCCC)CCCC (tested in a mixture with another compound) | 99.7% (active) |
| CCC[CH2][Sn]([CH2]CCC)([S]C#N)[S]C#N | 91% (active) |
